Screening results (PubChem BioAssay)
A selection: hits, their analogues and other compounds. The true share with any hit is near 3%.
KCNH2 WT inh: KCNH2 (human, wildtype) channel inhibition; activity change, % at 1.84 µM; Q12809; U2OS, BacMam KCNH2, thallium flux FluxOr; stronger effect = lower value; actives 0.37% (n = 340,000);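 active means maximum activity change below -70%; inconclusive means maximum activity change between -70% and -50%; inactive means maximum activity change above -50%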
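U2OS cells were transduced with wild-type KCNH2 virus (2.03 x 10^8 / mL) for 4 h at room temperature, then cultured overnight at 37 C. Thallium flux was read with FluxOr dye. Rate constants were normalized to DMSO controls.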
ALOX12 inh: ALOX12 (human) lipoxygenase inhibition; P18054; purified 12hLO, xylenol orange hydroperoxide absorbance; Potency, µM (highest dose often 108 µM), usual class: inhibitors; actives 1.1% (n = 580,000); active means well fitted inhibition curve with a large enough effect; inconclusive means small, poorly fitted or top-dose-only effect, or another doubt; inactive means no such curve, though single readings can be large or run the other way
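Purified human 12hLO at 150 nM in 25 mM Hepes, 0.01% Triton X-100, pH 7.0, preincubated 15 min at room temperature with compound. Reaction started with 40 uM arachidonic acid, 30 min at room temperature. Hydroperoxide measured by Fe-xylenol orange, 573/405 nm absorbance ratio.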
Chronic BCR inh: blocks chronic active B-cell receptor signaling. actives 0.05% (n = 340,000). Potency, µM (doses to about 46.1 µM), usual class: inhibitors. ABC-DLBCL IkBa-CBG/CBR reporter, luminescence ratio, 4 h; active means well fitted inhibition curve with a large enough effect in the signal ratio, with a control signal flat, not every such curve was filed as active; inconclusive means small, poorly fitted or top-dose-only effect, or effect the other way, or a change in a side signal; the % refers to the signal ratio
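TMD8 human ABC-DLBCL cells with doxycycline-inducible IκBα–green luciferase fusion and unfused red luciferase, in 0.5% FBS medium; compounds up to 46 uM, 4 h at 37C. Green/red luminescence ratio, filter-overlap corrected, fitted to concentration-response curves.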
KCNH2 3.1 block: blocks the human KCNH2 3.1 channel isoform; actives 0.95% (n = 340,000); AID 720553; U2OS KCNH2 3.1, thallium flux FluxOr; stronger effect = lower value; activity change, % (tested at about 1.8 µM);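 active means maximum activity change below -70%; inconclusive means maximum activity change from -70% to -50%; inactive means maximum activity change above -50%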;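 further: thallium influx rate constant from kinetic fluorescence after stimulation buffer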
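U2OS cells transduced with KCNH2 3.1 mutant virus (1.77 x 10^8 /mL, 4 h), plated overnight at 37 C, loaded 45 min with FluxOr dye plus Red40 quencher. Thallium flux rate constant from kinetic reads after stimulation buffer, normalised to controls.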
LDHA block: blocks human lactate dehydrogenase A; P00338; purified LDHA, NADH/diaphorase-resazurin fluorescence; stronger effect = lower value; activity change, % (values are at about 110 or 230 µM); actives 0.15% (n = 480,000); in the data active means activity change below about -30%; inconclusive means mostly about -25% to -30%
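Enzyme activity of human lactate dehydrogenase 5 (2 nM; 0.06 mM NADH, 0.2 mM pyruvate, 5 min, RT) is measured via a resazurin/diaphorase fluorescence readout of residual NADH.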
ClpP mod: qHTS Assay for Activators of ClpP | ATP-dependent Clp protease proteolytic subunit (Bacillus subtilis (strain 168)), P80244 | purified B. subtilis ClpP, FRET peptide cleavage, 20 min | Potency, µM (series often up to 57.5 µM) | actives 1.9% (n = 340,000); active means well fitted falling curve with a large enough effect; inconclusive means small, poorly fitted or top-dose-only effect; inactive means no such curve, though single readings can be large or run the other way; further: the source files actives as falling curves though it sought activators and does not explain the sign; nearly all actives have a fitted effect of over 65% in size
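FRET quenching reversal measured ClpP activation: 10 microg/mL B. subtilis ClpP at pH 8 with the FRET-FV decapeptide, read at 430 nm after 320 nm excitation. The 20-min minus 0-min signal was scaled between DMSO/no-enzyme wells and ADEP (5.8 microM final).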
Of the large screens only hits and unclear results are named; the others gave an inactive call.

COc1cc2c(cc1OC)C1=NC(=O)CN1C(SCc1ccccc1C)=N2	ClpP mod 18µM
Cc1nc(Cl)sc1C(=O)Nc1ccccc1	none
CN(C)S(=O)(=O)c1cccc(NC(=S)N/N=C/c2cccc(O)c2)c1	Chronic BCR inh inconclusive
COc1ccccc1CCC(=O)N1CCC(Cc2nc(-c3cnccn3)no2)CC1	none (no result: KCNH2 WT inh, Chronic BCR inh, KCNH2 3.1 block, LDHA block, ClpP mod)
O[C@H]1[C@H](NCC2CCCC2)[C@@H](C2CCCCC2)C[C@H]1O	none (no result: KCNH2 WT inh, Chronic BCR inh, KCNH2 3.1 block, LDHA block, ClpP mod)
Cc1ccccc1NC(=O)c1cc([N+](=O)[O-])ccc1NCCN1C(=O)CCC1=O	Chronic BCR inh inconclusive, KCNH2 3.1 block -159, ClpP mod inconclusive
Cc1nn(CCc2nn[nH]n2)c2nc(-c3ccc(Br)cc3)cc(C(F)(F)F)c12	none (no result: ClpP mod)
CCOc1cc(Br)cc(C(c2c(C(=O)O)[nH]c3ccccc23)c2c(C(=O)O)[nH]c3ccccc23)c1O	ALOX12 inh 5.6µM
O=C(Cn1cnnn1)N1CC(c2noc(C3CCCN3CC3CC3)n2)C1 (stereo not given)	none (no result: KCNH2 WT inh, Chronic BCR inh, KCNH2 3.1 block, LDHA block, ClpP mod)
COCC(C)Nc1ncnc2c1cnn2-c1ccc(Cl)cc1 (stereo not given)	Chronic BCR inh inconclusive, ClpP mod 28.2µM
O=C1CSC(=S)N1N=Cc1ccc(Cl)cc1Cl	ALOX12 inh 35.5µM (no result: Chronic BCR inh)
Fc1cccc(Oc2nc3ccccc3n3cccc23)c1	Chronic BCR inh inconclusive, ClpP mod 22µM
COc1cc(NS(=O)(=O)c2ccc3c(c2)oc(=O)n3C)cc(OC)c1OC	none
C[N+](C)(C)c1ccc(/C=N/N=C/c2ccccc2)cc1	ALOX12 inh 11µM (no result: KCNH2 WT inh, Chronic BCR inh, KCNH2 3.1 block, ClpP mod)
CC1CCCN(CC(O)COc2ccc(-c3ccccc3)cc2)C1 (stereo not given)	KCNH2 WT inh inconclusive (no result: ClpP mod)
COc1cc(/C=N/NC(=O)NC2CCCCC2)ccc1O	Chronic BCR inh 13µM (no result: ClpP mod)
COc1ccc(C=NNc2ccc(S(=O)(=O)Nc3ccccc3C(=O)O)cc2[N+](=O)[O-])c(OC)c1	Chronic BCR inh inconclusive, LDHA block -71 (no result: ALOX12 inh)
Cn1cncc1-c1nnc([C@H]2CCN(C(=O)c3ccncc3)C2)o1	none (no result: KCNH2 WT inh, Chronic BCR inh, KCNH2 3.1 block, LDHA block, ClpP mod)
C(=C\c1ccccn1)/c1ccccc1	ALOX12 inh inconclusive (no result: KCNH2 WT inh, Chronic BCR inh, KCNH2 3.1 block)
CC1=C(C(=O)N2CCOCC2)C(c2ccc(-c3ccccc3)cc2)NC(=S)N1 (stereo not given)	ALOX12 inh inconclusive, ClpP mod 28.2µM
O=C(CCN1CCCCC1)Nc1ccc(Br)cc1	none
Cc1ccc2occ(CC(=O)Nc3c(C(=O)Nc4ccc(Cl)cc4)oc4ccccc34)c2c1	ClpP mod 18µM (no result: KCNH2 WT inh, Chronic BCR inh, KCNH2 3.1 block)
C(/C=C/c1ccccn1)=C\c1ccccc1	KCNH2 3.1 block -81 (no result: Chronic BCR inh)
CCc1ccccc1NC(=O)C1CCCC1	none (no result: Chronic BCR inh)
CCN(CC)CC1CCN(C(=O)c2cccc(C#N)c2)CC1	none (no result: KCNH2 WT inh, Chronic BCR inh, KCNH2 3.1 block, ClpP mod)
COC(=O)Nc1[nH]ncc1[N+](=O)[O-]	ALOX12 inh 35µM (no result: ClpP mod)
COc1cccc(CNc2nc3nc(C)cc(C)n3n2)c1	Chronic BCR inh inconclusive, ClpP mod 20µM
CC(=O)c1cnn(-c2cc(Nc3ccc(F)c(F)c3)nc(C)n2)c1C	ALOX12 inh inconclusive (no result: KCNH2 WT inh, Chronic BCR inh, KCNH2 3.1 block, ClpP mod)
N#C/C(=C\c1c(Oc2ccc(F)cc2)nc2ccccn2c1=O)c1nc2ccccc2s1	ALOX12 inh inconclusive (no result: KCNH2 WT inh, Chronic BCR inh, KCNH2 3.1 block)
CSc1nc(SCC(=O)NC(c2ccccc2)c2ccccc2)c2c3c(sc2n1)CN(C)CC3	ALOX12 inh inconclusive, ClpP mod 28.2µM
Cc1ccc(N2CCN(CC(O)COc3ccc([N+](=O)[O-])cc3)CC2)cc1 (stereo not given)	KCNH2 WT inh -88, KCNH2 3.1 block -89 (no result: ClpP mod)
Cc1cc(C)c(C(=O)/C=C/c2ccccc2)cc1C	none (no result: KCNH2 WT inh, Chronic BCR inh, KCNH2 3.1 block, ClpP mod)
CCC(C)[C@H]1CNCCN1CCc1cccc2ccccc12 (stereo not given in full)	none
COc1ccc(-c2cc(N3CCCC(NC(=O)c4cnccn4)C3)n[nH]2)cc1 (stereo not given)	none (no result: KCNH2 WT inh, Chronic BCR inh, KCNH2 3.1 block, LDHA block, ClpP mod)
COc1ccc(-c2cc(-c3ccccc3)c(C#N)c(SCC(=O)Nc3ncc(C)s3)n2)cc1	ClpP mod 7.9µM
O=[N+]([O-])c1ccc(OCC(O)CN2CCN(c3ccccc3F)CC2)cc1 (stereo not given)	KCNH2 WT inh -76, KCNH2 3.1 block -97
Nc1ccc(Oc2ccc(N)c([N+](=O)[O-])c2)cc1[N+](=O)[O-]	ALOX12 inh inconclusive (no result: Chronic BCR inh)
